# This is a sample that favours compounds with a hit; in the whole collection about 6.1% have one here.
# D1 antag – Antagonist of Human D 1 Dopamine Receptor: qHTS. D(1A) dopamine receptor (Homo sapiens), P21728. HEK293 TREx D1 cells, calcium flux, dopamine EC80; hits give low values. activity change, negative = inhibition, % at 10 µM. 3.2% of 360,000 active. AID 504652, 2011; in the data active means activity change below about -30%; further: on the % scale 0 is the no-effect control and ±100 the full control effect
# Target sequence (P21728 whole entry, looked up): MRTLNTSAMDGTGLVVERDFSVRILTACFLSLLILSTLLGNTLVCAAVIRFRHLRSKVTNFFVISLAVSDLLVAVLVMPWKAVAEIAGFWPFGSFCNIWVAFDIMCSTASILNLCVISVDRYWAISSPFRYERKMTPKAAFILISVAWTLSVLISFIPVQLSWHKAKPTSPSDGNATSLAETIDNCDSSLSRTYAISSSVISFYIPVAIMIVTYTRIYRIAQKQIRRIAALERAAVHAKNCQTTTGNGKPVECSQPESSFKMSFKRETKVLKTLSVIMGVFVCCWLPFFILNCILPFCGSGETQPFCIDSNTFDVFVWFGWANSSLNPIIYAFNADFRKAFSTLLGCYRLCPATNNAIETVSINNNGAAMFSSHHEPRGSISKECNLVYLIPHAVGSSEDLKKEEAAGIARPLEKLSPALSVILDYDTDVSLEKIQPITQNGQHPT
#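 Tetracycline-induced HEK293 T-REx cells with force-coupled D1 receptor were loaded with a no-wash calcium dye. Compound was added after a 10 s baseline and read kinetically for 180 s; EC80 dopamine was then added and calcium flux followed another 180 s.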
# D1 ag – Allosteric Agonists of the Human D1 Dopamine Receptor: qHTS; HEK293 T-REx D1 cells, calcium flux, agonist mode; activation, % at 2 µM; 1% of 360,000 active; AID 504660, 2011; in the data active means activation above about 30%; further: 0% is about no effect
#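 Tetracycline-induced HEK293 TREx D1 cells, force-coupled to calcium signalling, were dye-loaded with a no-wash calcium kit. Compound was pin-added after a 10 s baseline. Fluorescence was read kinetically at 1 cycle/s for 180 s, with calcium rises flagged as agonism.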
# D1 PAM – Potentiators of Human D1 Dopamine Receptor: qHTS; D(1A) dopamine receptor (Homo sapiens), P21728; HEK293 TREx D1 cells, calcium flux, dopamine EC20 potentiation; potentiation, % at 10 µM; 0.036% of 360,000 active; in the data active means potentiation above about 30%; further: 0% is about no effect
# D3 antag – qHTS of D3 Dopamine Receptor Antagonist: qHTS | D(3) dopamine receptor (Homo sapiens), P35462 | D3R cells, DiscoveRx beta-arrestin luminescence, antagonist mode; hits give low values | max response, negative = inhibition, % | 2.5% of 360,000 active; in the data active means max response below about -50%; inconclusive means no clear call, values can overlap the other calls; further: on the % scale 0 is the no-effect control and ±100 the full control effect
#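 Cells plated overnight at 1500 cells/well, then exposed to library compounds with dopamine controls for 90 minutes at 37 degrees C. DiscoveRx reagent added for 30–60 minutes at room temperature; luminescence read, quantitative HTS format.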
# DRD3 agonist – qHTS of D3 Dopamine Receptor Agonist: qHTS; max activation, %; D(3) dopamine receptor (Homo sapiens), P35462; D3R DiscoveRx beta-arrestin cells, luminescence, 90 min; 0.58% of 410,000 active; in the data active means max activation above about 30%; further: 0% is about no effect
#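 Agonist-mode cell screen: cells plated at 1500/well and incubated overnight at 37 °C, then exposed to library compounds for 90 min at 37 °C. Detection reagent was added for 30–60 min at room temperature, and luminescence was read.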
# Numbers without * were called inactive; ? = inconclusive; nt = no result given; ! = not confirmed by another sample.
SMILES,D1 antag,D1 ag,D1 PAM,D3 antag,DRD3 agonist
O=S(=O)(NCc1ccc(Cl)cc1)c1ccc(N2CCCCS2(=O)=O)cc1,-35*,20,-1,nt,6
NCCCNCCCCNC(=O)C(O)NC(=O)CCCCCCN=C(N)N (configuration not stated),nt,nt,nt,nt,-2
CCc1ccc(-n2c(N3CCN(c4ccc(F)cc4)CC3)nc3ccccc3c2=O)cc1,18,3,4,nt,6
Cc1ccc(Cl)cc1N1CCN(C(=O)CSc2nnc3n2C(C)(C)Cc2ccccc2-3)CC1,-18,2,-1,?,45*
COc1ccc(Nc2cc(C(=O)NCCCN(C)Cc3ccccc3)c3ccccc3n2)c(OC)c1,-27,19,-6,nt,-18
CCn1nc(C(=O)OCC(=O)c2c[nH]c3ccccc23)c2ccccc2c1=O,-12,2,-5,14,2
COc1ccc(CN2C(=O)N(c3ccc(F)cc3)C(=O)C2CC(=O)Nc2cc(OC)cc(OC)c2)cc1 (configuration not stated),-15,3,-3,nt,1
CCOC(=O)N1CCC(NC(=O)CS(=O)Cc2nc(-c3ccc(C)cc3)oc2C)CC1 (configuration not stated),-35*,-1,-2,15,6
NC(=O)c1c(NC(=O)c2noc3c2CCCC3)sc2c1CCCC2,8,-3,2,nt,-4
CCOC(=O)c1nnn(-c2nonc2N)c1-c1ccccc1,-44*,9,-5,-4,3
Cc1ccc(NC(=O)c2cnc(N3CCN(c4ccccn4)CC3)c3ccccc23)c(Br)c1,8,0,-3,89,44*
COc1ccc(Cl)cc1NC(=O)[C@@]1(CC(=O)O)CC(/C=C/c2ccccc2)=NO1,-35*,4,4,-12,-1
CC(=O)c1ccc(Nc2cc(C)nc3nc(Cc4ccc(Cl)cc4)nn23)cc1,-11,3,0,nt,4
COc1cc(OC)c(NC(=O)c2cc3c(=O)oc4ccc(C)cc4c3s2)cc1Cl,0,1,-2,nt,-8
CC(=O)c1cccc(NC(=S)NC(=O)Cc2ccc(Cl)cc2)c1,-1,63*,-5,-12,-3
COc1ccc(S(=O)(=O)N2CCN(C(=O)[C@H](Cc3ccccc3)NC(=O)c3ccco3)CC2)cc1,7,1,-2,1,-1
O=C(CNS(=O)(=O)c1ccccc1Br)OCC(=O)N1CCc2ccccc21,-57*,4,-5,23,-1
CC(C)CNC(=S)NC1CC2CCCC(C1)N2Cc1ccco1 (configuration not stated),19,0,-10,-20,-12
CC(=O)Nc1cccc(NC(=O)c2ccccc2Cl)c1,nt,nt,nt,-55*,-9
COc1ccc(OC)c(CNc2ncnc3onc(C)c23)c1,4,0,-2,nt,-9
O=c1[nH]c(SCc2ccccc2Cl)nc2c1CCCC2,-3,5,-1,55,31*
COCCNC(=O)c1cccc2c1C(=O)c1ccc(N3CCOCC3)cc1S2(=O)=O,nt,nt,nt,6,10
CCOC(=O)C(=Cc1ccc(F)cc1)C(=O)OCC,1,0,6,nt,nt
CCCn1c(N)c(C(=O)CSc2nnc(-c3ccoc3C)n2C)c(=O)n(C)c1=O,-2,1,-3,4,2
O=c1c(/C=C(\O)c2ccc(F)cc2)nc2ccccc2n1-c1ccccc1,5,159*,8,0,11
SMILES,D1 antag,D1 ag,D1 PAM,D3 antag,DRD3 agonist
COc1ccccc1NC(=O)C1=C(C)Nc2nc3ccccc3n2C1c1ccccc1Cl (configuration not stated),4,4,4,nt,-2
O=C(NN1C(=O)c2ccccc2NC1c1ccc([N+](=O)[O-])o1)c1ccc([N+](=O)[O-])cc1 (configuration not stated),-15,0,-6,-61*,1
CCC1Nc2ncnc(N3CCN(c4ccccc4)CC3)c2N(Cc2ccc(C)cc2)C1=O (configuration not stated),7,0,-1,-139*,-61
O=C(c1ccoc1)N1CCCC(N2CCN(c3cccc(Cl)c3)CC2)C1 (configuration not stated),-46*,4,-5,-3,4
Cc1ccc(S(=O)(=O)Cc2nc(-c3ccc(C(=O)NCc4ccccc4)cc3)oc2C)cc1,2,4,-8,nt,-18
Cc1cccc(NC(=O)CC2SC(=NC3CCCCC3)NC2=O)c1 (configuration not stated),-33*,2,-1,0,-10
COc1ccc(-n2nc(C(=O)N3CCN(c4cccc(C)c4C)CC3)c3c4ccccc4n(C)c3c2=O)cc1,11,1,4,nt,-15
CN(CCCC[C@H](CNCc1ccc(-c2ccccc2)cc1)N1C[C@H](c2ccccc2)N(CCc2ccc(Cl)c(Cl)c2)C(=O)C1=O)Cc1ccc(-c2ccccc2)cc1,10,3,2,nt,nt
CCOC(=O)c1cccc(NC(=O)c2cc3cc4ccc(C)cc4nc3o2)c1,6,4,-1,nt,-2
COc1ccc(F)c(CN2CCN(CCc3ccccc3)C(CCO)C2)c1 (configuration not stated),-8,1,-6,?,-9
COC(=O)c1c(SC)nc2ccccc2c1OCc1ccc(Br)cc1,5,14,2,nt,11
Cn1c(=O)oc2cc(S(=O)(=O)NC(CC(=O)O)c3cccc(Br)c3)ccc21 (configuration not stated),4,2,-1,nt,1
COc1cc([N+](=O)[O-])cc(/C=N/NC(=O)CSc2nnc(-c3ccccc3)n2C)c1O,-16,0,4,-52*,-5
O=C(CCCc1nc(-c2ccccc2)no1)Nc1cccnc1,-17,6,-10,-5,-1
COc1ccc(NS(=O)(=O)c2ccc(-n3nnc4ccccc43)c([N+](=O)[O-])c2)cc1,-3,36*,-11,-17,0
COc1ccc(Oc2ccc(N/C=C3/CCCC3=O)cc2)cc1,-31*,2,-10,20,11
CCOC(=O)CSc1nc2cc3c(cc2c(=O)n1CCCC(=O)NCCc1ccc(OC)c(OC)c1)OCO3,2,1,-3,nt,8
Oc1ccc(C2CNCc3sccc32)cc1O (configuration not stated),-96*,92*,-4,5,16
COc1ccc(CN(C)C(=O)C23CC4CC(CC(C4)C2)C3)c(OC)c1,-1,21,-6,16,4
O=C(O)CCSc1nc2ccccc2s1,-18,5,0,-72*,4
Cc1ccccc1CNC(=O)c1ccc(NC(=O)c2nsc3ccccc23)cc1,-6,1,1,nt,6
